Measured values: PubChem BioAssay (NCATS)
Several values for one entry are separate records, joined by “and”; a condition that tells them apart may be missing. Equal values may be shown once. Records with an inconclusive call do not appear. Activity calls are given as the source filed them. Unless noted, calls come from the whole dose curve.

Tests used:
[1] = qHTS Assay for Lipid Storage Modulators (AID 1519); conditions: Drosophila S3 cells, BODIPY lipid droplet/cell ratio, laser cytometry, cells loaded with oleic acid; for activity change, negative = inhibition: % is set by controls: 0 for no effect and ±100 for the full control effect
Outline: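 Cells seeded at 5,000 per well were treated with compounds over a concentration series and loaded with oleic acid (400 uM, as added). Lipid droplet fluorescence (488 nm excitation, 500-530 nm channel) was read by laser-scanning cytometry and normalized to 20 uM Triacsin C.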

[2] = target: Alpha-galactosidase A (Homo sapiens) (UniProt P06280); test: Counterscreen for Glucocerebrosidase Inhibitors: qHTS Assay for Human alpha-Galactosidase at pH 4.5 (AID 992; active = well fitted curve in the direction sought with a large enough effect; an effect the other way counts as inactive or inconclusive; note: 0% is about no effect); conditions: purified enzyme, fluorogenic substrate; series mostly up to 76.9 µM
Outline: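 Human enzyme (2 nM) with 80 uM 4-methylumbelliferyl alpha-D-galactopyranoside in 50 mM citric acid, 0.005% Tween-20, pH 4.5, 20 min at room temperature. Compounds 0.7 nM–77 uM; fluorescence Ex 365/Em 440 after pH 10 stop; AC50 from Hill fits.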

[3] = Validation of Assay for Modulators of Lamin A Splicing (AID 1459; active = well fitted curve in the direction sought with a large enough effect in the signal ratio; the % refers to the signal ratio;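 note: cells exposed to compound for two days before reading; 0% is about no effect; ratio rise marks activators and ratio drop marks inhibitors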); conditions: Lamin A splicing dual RFP/GFP fluorescence reporter; series mostly up to 9.22 µM
Outline: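 Splicing correction read as GFP (500-530 nm) over DsRed2 (575-640 nm) object intensity after 48 h compound exposure of reporter HeLa S3 clones (600 cells/well, 2% FBS medium); ancitabine and cycloheximide titrations, 0.5% DMSO as vehicle.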

[4] = target: DNA repair nuclease/redox regulator APEX1 (Homo sapiens) (UniProt P27695); test: qHTS Validation Assay for Inhibitors of the Human Apurinic/apyrimidinic Endonuclease 1 (APE1) (AID 1705; active = well fitted curve in the direction sought with a large enough effect; an effect the other way counts as inactive or inconclusive;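 note: TAMRA fluorescence gain over two minutes as APE1 cuts a quenched THF abasic duplex; % is set by controls: 0 for no effect and ±100 for the full control effect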); conditions: purified APE1 endonuclease activity, fluorescence, titration; series mostly up to 57.1 µM
Outline: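 Activity read as rising fluorescence (598 nm emission, 525 nm excitation) from incision of a TAMRA/BHQ-2 duplex carrying a THF abasic site (50 nM). Compound and enzyme sat 15 min at RT before substrate start; signal change between first and third 60-s reads.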

[5] = Counterscreen for APE1 Inhibitors: Fluorescent Dye Displacement Validation Assay (AID 1707; active = well fitted curve in the direction sought with a large enough effect; an effect the other way counts as inactive or inconclusive;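 note: plate controls were ThO with dsDNA and no compound for no effect and ThO without dsDNA for full effect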); conditions: fluorescent dye displacement from DNA; series mostly up to 57.1 µM
Outline: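 Thiazole Orange (250 nM) bound to 50 nM TAMRA-labelled dsDNA with tetrahydrofuran abasic site; displacement by DNA-binding compounds lowers fluorescence. Buffer 50 mM Tris-HCl pH 7.5, 50 mM NaCl, 2 mM MgCl2, 0.01% Tween-20; endpoint read at 480/540 nm.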

[6] = measured here: cell count channel max response
[7] = measured here: lipid channel max response

Chain of DNA repair nuclease/redox regulator APEX1 (Homo sapiens) (P27695 whole entry, looked up): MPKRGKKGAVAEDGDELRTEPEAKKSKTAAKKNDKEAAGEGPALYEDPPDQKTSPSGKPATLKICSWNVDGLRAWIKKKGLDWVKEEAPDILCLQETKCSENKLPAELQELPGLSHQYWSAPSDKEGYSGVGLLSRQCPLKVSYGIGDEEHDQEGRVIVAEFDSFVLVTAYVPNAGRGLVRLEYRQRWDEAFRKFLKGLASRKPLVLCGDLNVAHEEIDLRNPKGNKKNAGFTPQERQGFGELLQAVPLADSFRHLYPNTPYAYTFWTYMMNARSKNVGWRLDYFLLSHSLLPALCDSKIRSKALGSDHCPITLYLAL
Chain of Alpha-galactosidase A (Homo sapiens) (P06280 whole entry, looked up): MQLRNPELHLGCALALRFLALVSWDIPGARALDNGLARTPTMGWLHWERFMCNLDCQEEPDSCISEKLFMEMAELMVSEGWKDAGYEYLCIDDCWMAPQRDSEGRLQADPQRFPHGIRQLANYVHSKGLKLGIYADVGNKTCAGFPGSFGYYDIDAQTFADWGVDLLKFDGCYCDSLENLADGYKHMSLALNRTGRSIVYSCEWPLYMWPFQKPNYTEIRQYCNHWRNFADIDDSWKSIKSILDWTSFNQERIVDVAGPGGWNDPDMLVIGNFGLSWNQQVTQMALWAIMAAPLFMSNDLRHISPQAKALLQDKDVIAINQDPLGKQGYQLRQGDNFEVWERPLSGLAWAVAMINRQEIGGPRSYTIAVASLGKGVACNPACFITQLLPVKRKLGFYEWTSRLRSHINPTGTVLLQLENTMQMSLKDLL

## Cc1c(C(N)=O)cc([N+](=O)[O-])cc1[N+](=O)[O-]
[1]; at 57.5 µM (top of the series)
  activity change, negative = inhibition: 9.82% (inactive)
[1]; [6]
  max response: 12.8%
[1]; [7]
  max response: 29.3%

## CO/N=C1\CN(c2nc3c(cc2F)c(=O)c(C(=O)O)cn3C2CC2)CC1CN (stereo not given)
[1]; at 57.5 µM (top of the series)
  activity change, negative = inhibition: 8.95% (inactive)
[1]; [6]
  max response: 11%
[1]; [7]
  max response: 24%

## C[C@@H](CN(C)C)CN1c2ccccc2Sc2ccccc21
[1]; at 25.7 µM (top of the series)
  activity change, negative = inhibition: -1.55% (inactive)
[1]; [6]
  max response: -4.09%
[1]; [7]
  max response: -6.89%

## CC(C)(Oc1ccc(Cl)cc1)C(=O)O
[1]; at 25.7 µM (top of the series)
  activity change, negative = inhibition: -1.74% (inactive)
[1]; [6]
  max response: 1.11%
[1]; [7]
  max response: -1.85%

## COc1c(C)c2c(c(O)c1C/C=C(\C)CCC(=O)O)C(=O)OC2
[1]; at 25.7 µM (top of the series)
  activity change, negative = inhibition: -1.1% (inactive)
[1]; [6]
  max response: 6.28%
[1]; [7]
  max response: 5.14%

## CCN(CCCCOC(=O)c1ccc(OC)c(OC)c1)C(C)Cc1ccc(OC)cc1 (stereo not given)
[1]; at 57.5 µM (top of the series)
  activity change, negative = inhibition: 3.28% (inactive)
[1]; [6]
  max response: 17.5%
[1]; [7]
  max response: 26.2%

## C1CCc2nnnn2CC1
[2]
  outcome: inactive
[3]
  outcome: inactive
[1]; at 25.7 µM (top of the series)
  activity change, negative = inhibition: 0.501% (inactive)
[1]; at 57.5 µM (top of the series)
  activity change, negative = inhibition: 0.8% (inactive)
[1]; [6]
  max response: 12.5% and 9.15%
[1]; [7]
  max response: 18% and 12.4%
[4]
  Potency: inactive
[5]
  outcome: inactive

## c1ccc(-c2ccc(C(c3ccccc3)n3ccnc3)cc2)cc1 (stereo not given)
[1]; at 57.5 µM (top of the series)
  activity change, negative = inhibition: 13.6% (inactive)
[1]; [6]
  max response: 10.1%
[1]; [7]
  max response: 27.7%

## C/C=C/c1ccc(OC)cc1
[1]; at 57.5 µM (top of the series)
  activity change, negative = inhibition: 9.09% (inactive)
[1]; [6]
  max response: 9.56%
[1]; [7]
  max response: 22.7%

## NCCc1ccn[nH]1
[1]; at 25.7 µM (top of the series)
  activity change, negative = inhibition: -0.85% (inactive)
[1]; [6]
  max response: 12.5%
[1]; [7]
  max response: 11.2%

## N[C@@H](Cc1cnc[nH]1)C(=O)O
[2]
  outcome: inactive
[3]
  outcome: inactive
[1]; at 57.5 µM (top of the series)
  activity change, negative = inhibition: 2.39% (inactive)
[1]; [6]
  max response: -24.8%
[1]; [7]
  max response: -24.4%
[4]
  Potency: inactive
[5]
  outcome: inactive

## COC(=O)[C@H]1[C@H]2C[C@H]3c4[nH]c5ccccc5c4CCN3C[C@H]2CC[C@@H]1O
[3]
  outcome: inactive
[4]
  Potency: inactive
[5]
  outcome: inactive

## C[C@H](O)C(=O)Nc1c(I)c(C(=O)NC(CO)CO)c(I)c(C(=O)NC(CO)CO)c1I
[1]; at 25.7 µM (top of the series)
  activity change, negative = inhibition: -3.5% (inactive)
[1]; [6]
  max response: -8.47%
[1]; [7]
  max response: -9.62%

## Oc1c(I)cc(I)c2cccnc12
[1]; at 57.5 µM (top of the series)
  activity change, negative = inhibition: -2.05% (inactive)
[1]; [6]
  max response: 9.29%
[1]; [7]
  max response: 10.6%

## Nc1cc(Cl)c(NC2=NCCN2)c(Cl)c1
[2]
  outcome: inactive
[3]
  outcome: inactive
[4]
  Potency: inactive
[5]
  outcome: inactive

## CCn1cc(C(=O)O)c(=O)c2cnc(N3CCCC3)nc21
[1]; at 25.7 µM (top of the series)
  activity change, negative = inhibition: -3.05% (inactive)
[1]; [6]
  max response: -11.9%
[1]; [7]
  max response: -16.2%

## CC[N+](CC)(CCNC(=O)C(=O)NCC[N+](CC)(CC)Cc1ccccc1Cl)Cc1ccccc1Cl
[1]; at 57.5 µM (top of the series)
  activity change, negative = inhibition: 1.97% (inactive)
[1]; [6]
  max response: -14%
[1]; [7]
  max response: -12.6%

## COc1ccc(OC)c(C(O)CNC(=O)CN)c1 (stereo not given)
[1]; at 57.5 µM (top of the series)
  activity change, negative = inhibition: 8.05% (inactive)
[1]; [6]
  max response: 10.1%
[1]; [7]
  max response: 23.2%

## CC(CCc1ccccc1)NCC(O)c1ccc(O)c(C(N)=O)c1 (stereo not given)
[3]
  outcome: inactive
[1]; at 57.5 µM (top of the series)
  activity change, negative = inhibition: 1.59% (inactive) and 2.63% (inactive)
[1]; [6]
  max response: 0.538% and 18.3%
[1]; [7]
  max response: 3.22% and 11.8%
[4]
  Potency: inactive
[5]
  outcome: inactive
